Measurements reported in paper PMC4336329 (PLoS ONE, 2015).
Among all 310,000 compounds or so, about 14,000 (4.5%) showed an effect of 50% or more. The effect is printed as a negative number. Many of the other results were omitted from the sample, so strong results are more common in it than they were.
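Note: peak tail current of the secondary pulse compared with the same well before compound.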

The compounds below were run against human ether-à-go-go-related gene (hERG) potassium channel (human, UniProt Q12809) (assay: primary screen, population patch clamp on CHO cells stably expressing hERG; higher = less effect of the substance).
Sequence of human ether-à-go-go-related gene (hERG) potassium channel (Q12809 whole entry, looked up): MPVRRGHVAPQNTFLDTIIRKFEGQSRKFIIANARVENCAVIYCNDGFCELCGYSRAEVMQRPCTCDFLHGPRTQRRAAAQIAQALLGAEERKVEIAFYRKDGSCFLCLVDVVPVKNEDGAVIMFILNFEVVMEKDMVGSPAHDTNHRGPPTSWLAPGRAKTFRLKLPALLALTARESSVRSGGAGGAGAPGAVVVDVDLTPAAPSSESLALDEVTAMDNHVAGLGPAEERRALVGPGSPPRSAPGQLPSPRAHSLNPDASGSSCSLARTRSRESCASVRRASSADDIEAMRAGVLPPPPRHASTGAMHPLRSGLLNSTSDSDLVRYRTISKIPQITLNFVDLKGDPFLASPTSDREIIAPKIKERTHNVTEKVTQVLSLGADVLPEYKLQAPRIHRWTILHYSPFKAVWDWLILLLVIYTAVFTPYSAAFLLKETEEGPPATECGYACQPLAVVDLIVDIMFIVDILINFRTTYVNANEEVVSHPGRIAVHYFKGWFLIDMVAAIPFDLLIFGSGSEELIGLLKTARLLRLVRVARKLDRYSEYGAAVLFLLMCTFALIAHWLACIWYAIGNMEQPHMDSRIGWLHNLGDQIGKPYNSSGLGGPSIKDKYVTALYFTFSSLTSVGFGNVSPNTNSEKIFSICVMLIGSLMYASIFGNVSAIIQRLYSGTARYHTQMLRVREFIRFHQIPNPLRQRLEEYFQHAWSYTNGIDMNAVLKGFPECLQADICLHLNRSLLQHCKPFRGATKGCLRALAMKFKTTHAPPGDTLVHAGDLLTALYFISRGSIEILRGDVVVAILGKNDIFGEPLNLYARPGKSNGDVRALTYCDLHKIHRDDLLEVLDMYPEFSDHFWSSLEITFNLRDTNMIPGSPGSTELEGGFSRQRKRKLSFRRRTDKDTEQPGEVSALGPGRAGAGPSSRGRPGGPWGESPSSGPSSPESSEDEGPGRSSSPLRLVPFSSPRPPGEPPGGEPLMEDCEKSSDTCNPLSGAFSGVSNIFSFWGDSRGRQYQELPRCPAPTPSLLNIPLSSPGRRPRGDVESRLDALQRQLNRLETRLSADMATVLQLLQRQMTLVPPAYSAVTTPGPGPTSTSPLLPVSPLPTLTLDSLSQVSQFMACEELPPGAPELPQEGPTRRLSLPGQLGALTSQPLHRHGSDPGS
O=C(O)c1ccc(N2C(=O)c3cccnc3C2=O)cc1 was tested, and the “hERG current change (%, negative = inhibition) at 10uM” value was 16.9%. With Cn1cccc1Cc1nnc(SCC(=O)NC2CCCC2)n1-c1ccc(F)cc1 the “hERG current change (%, negative = inhibition) at 10uM” value was -19%. With O=C(Nc1ncc(Cc2ccccc2)s1)C1=NCCN1 the “hERG current change (%, negative = inhibition) at 10uM” value was 6.81%. CN(C)C=O.Cc1ccc(S(=O)(=O)N(C)C)cc1NC(=S)Nc1ccc2[nH]c(=O)[nH]c2c1 was tested, and the “hERG current change (%, negative = inhibition) at 10uM” value was 76.2%. For CC(C)CCN1CCN(Cc2cccn2-c2nccs2)CC1CCO (stereo not drawn), the “hERG current change (%, negative = inhibition) at 10uM” value was -52.1%. CCOc1ccc(-n2c(=O)c3c4c(sc3n(CC(=O)NCCCOC)c2=O)CCCCC4)cc1 was tested, and the “hERG current change (%, negative = inhibition) at 10uM” value was -1.22%. For COc1ccccc1N1CCN(S(=O)(=O)Cc2ccccc2Cl)CC1, the “hERG current change (%, negative = inhibition) at 10uM” value was -2.74%. In the case of CCC(=O)N1CC2(c3ccccc3)CN(C(=O)CC)CC(c3ccccc3)(C1)C2=O, the “hERG current change (%, negative = inhibition) at 10uM” value is reported as 5.6%. With O=C(O)c1cc(OCc2ccccc2)cc(OCc2ccccc2)c1 the “hERG current change (%, negative = inhibition) at 10uM” value was 10.8%. O=C(O)c1ccccc1C(=O)N1N=C(c2ccccc2)CC1c1ccccc1O (stereo not drawn) was tested, and the “hERG current change (%, negative = inhibition) at 10uM” value was 6.81%. In the case of COc1cc(OC)cc(C(=O)NNC(=O)CCOc2ccccc2OC)c1, the “hERG current change (%, negative = inhibition) at 10uM” value is reported as 7.89%. For O=C1NC2(CCCCCC2)Cc2ccccc21, the “hERG current change (%, negative = inhibition) at 10uM” value was -21.2%. For Cc1ccc(CNS(=O)(=O)c2cc3c(cc2C)NC(=O)CO3)cc1, the “hERG current change (%, negative = inhibition) at 10uM” value was -39.8%. In the case of CCCOc1ccc(NC(=O)CC2C(=O)OCC3CCCCN32)cc1 (stereo not drawn), the “hERG current change (%, negative = inhibition) at 10uM” value is reported as -4.12%. With O=C(NCCC1CCCCN1S(=O)(=O)c1cccs1)C(=O)Nc1ccccc1 (stereo not drawn) the “hERG current change (%, negative = inhibition) at 10uM” value was -10.1%. In the case of COc1ccc(C2c3c(ncn(CCN4CCOCC4)c3=N)Oc3ccc4ccccc4c32)cc1 (stereo not drawn), the “hERG current change (%, negative = inhibition) at 10uM” value is reported as -47.2%. CCCCNC(=O)c1cc2c(=O)n3cccc(C)c3nc2n(CCN2CCOCC2)c1=N was tested, and the “hERG current change (%, negative = inhibition) at 10uM” value was -86%. In the case of Cc1ccccc1C(=O)N1CCN(c2ccc([N+](=O)[O-])c(N3CCOCC3)c2)CC1, the “hERG current change (%, negative = inhibition) at 10uM” value is reported as -16.3%. Cc1cc(NC(=S)N(CCCN2CCN(C)CC2)Cc2ccco2)ccc1Cl was tested, and the “hERG current change (%, negative = inhibition) at 10uM” value was -68.2%. In the case of COc1ccc2cc(C#N)c(SCC(=O)N3CC(=O)Nc4ccccc43)nc2c1, the “hERG current change (%, negative = inhibition) at 10uM” value is reported as 14.9%. For O=C(c1ccc2c(=O)n3c(nc2c1)CCCCC3)N1CCN(c2ccc(F)cc2)CC1, the “hERG current change (%, negative = inhibition) at 10uM” value was -42.1%. For CCCN(CCC)CCCNC(=O)c1cn(CC)c2ccc(S(=O)(=O)N3CCc4ccccc4C3)cc2c1=O, the “hERG current change (%, negative = inhibition) at 10uM” value was -69.9%. For CCC(C)N1C(=S)SC(C)(C)C1N(O)C(=O)NC1CCCCC1 (stereo not drawn), the “hERG current change (%, negative = inhibition) at 10uM” value was 9.19%. In the case of COc1ccc(OCC(=O)N2CCCC(CO)(CCOc3ccccc3)C2)cc1 (stereo not drawn), the “hERG current change (%, negative = inhibition) at 10uM” value is reported as -46.8%. In the case of O=C(NCC1CCCO1)C1CCN(C2CCN(CCCC3CCCC3)CC2)CC1 (stereo not drawn), the “hERG current change (%, negative = inhibition) at 10uM” value is reported as -58%. With OC(COc1cccc2ccccc12)CN1CCN(c2ccccc2Cl)CC1 (stereo not drawn) the “hERG current change (%, negative = inhibition) at 10uM” value was -50.2%. For Cn1c(N2CCC(C(N)=O)CC2)nc2c1c(=O)n(Cc1ccc(Cl)cc1)c(=O)n2C, the “hERG current change (%, negative = inhibition) at 10uM” value was -58.5%. CCOC(=O)N1CCN(C(=O)C(NS(=O)(=O)c2cccc3nsnc23)c2ccccc2)CC1 (stereo not drawn) was tested, and the “hERG current change (%, negative = inhibition) at 10uM” value was -47.1%. With C/C(=N\Nc1ccccn1)c1ccc(C(C)C)cc1 the “hERG current change (%, negative = inhibition) at 10uM” value was 23.7%. For CCOc1cc(S(=O)(=O)Nc2ccc(Cl)cn2)ccc1Cl, the “hERG current change (%, negative = inhibition) at 10uM” value was 5.67%. With O=C(NC(=S)NCCCN1CCOCC1)c1ccc(Br)cc1 the “hERG current change (%, negative = inhibition) at 10uM” value was -42.9%. For COc1cccc(CCN2CCC(CNS(=O)(=O)c3cc(-c4cc(C)no4)ccc3OC)CC2)c1, the “hERG current change (%, negative = inhibition) at 10uM” value was -74.9%. OCC1(CCOc2ccccc2)CCN(Cc2ccccc2C(F)(F)F)CC1 was tested, and the “hERG current change (%, negative = inhibition) at 10uM” value was -34.2%. For CCOC(=O)c1cnc2ccc(C(=O)OC)cc2c1Nc1ccc(C(=O)O)cc1.Cl, the “hERG current change (%, negative = inhibition) at 10uM” value was 5.66%. Cl.OC(CN1CCNCC1)Cn1c2ccccc2c2ccccc21 (stereo not drawn) was tested, and the “hERG current change (%, negative = inhibition) at 10uM” value was -6.23%. Cc1cccc(N(Cc2ccccc2)C(=O)c2cccc(S(=O)(=O)N3CC(C)OC(C)C3)c2)c1 (stereo not drawn) was tested, and the “hERG current change (%, negative = inhibition) at 10uM” value was -9.56%. COc1ccc(C)cc1NC(=O)C(OC(=O)Cn1cnc2c1c(=O)n(C)c(=O)n2C)c1ccccc1 (stereo not drawn) was tested, and the “hERG current change (%, negative = inhibition) at 10uM” value was -7.98%. In the case of Cc1ccc(C(=O)NC(C)CCc2ccccc2)cc1[N+](=O)[O-] (stereo not drawn), the “hERG current change (%, negative = inhibition) at 10uM” value is reported as -13.9%. For COc1cccc(C(=O)N2CCC(CCC(=O)Nc3cccc(C)c3)CC2)c1, the “hERG current change (%, negative = inhibition) at 10uM” value was -28.6%. For CN1CCN(NC(=O)c2ccc(Cl)cc2Cl)CC1, the “hERG current change (%, negative = inhibition) at 10uM” value was 0.116%. CN(C)c1ccc(CNn2cnnc2SCC(=O)NC(C)(C)C)cc1 was tested, and the “hERG current change (%, negative = inhibition) at 10uM” value was 23.4%. For CCOC(=O)C1=C(N)OC2=C(C(=O)CC(C)(C)C2)C1c1ccc(C)s1 (stereo not drawn), the “hERG current change (%, negative = inhibition) at 10uM” value was -42.3%.
